Results published in PubChem BioAssay (NCATS).
Records with an inconclusive call do not appear. Calls of active or inactive are those of the source. Calls follow the shape of the dose curve; as a rule, active = well fitted inhibition curve with a large enough effect; inconclusive = small, poorly fitted or top-dose-only effect; inactive = flat fitted curve, though single readings scatter.

Columns and labels:
[1] = qHTS profiling for inhibitors of Plasmodium falciparum proliferation (AID 504749); also: nearly all actives have a fitted effect of over 60% in size;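 as to activity, negative = inhibition: 0% = DMSO vehicle and full inhibition = artemisinin control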; conditions: P. falciparum in erythrocytes, SYBR Green DNA, 72 h
Summary of the method: (§1)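 Fluorescence of SYBR Green-bound parasite DNA, read at 485/535 nm, served as the growth measure. Infected erythrocytes were cultured with compound 72 h; artemisinin (0.29 uM) and DMSO wells defined the normalization range.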

3D7 = assay: as above; conditions: P. falciparum in erythrocytes, SYBR Green DNA, 72 h; series mostly up to 28.7 µM
Summary of the method: as §1

7G8 = assay: as above; conditions: P. falciparum in erythrocytes, SYBR Green DNA, 72 h; series mostly up to 28.7 µM
Summary of the method: as §1

AA1029 = assay: as above; conditions: P. falciparum in erythrocytes, SYBR Green DNA, 72 h; series mostly up to 28.7 µM
Summary of the method: as §1

AS120 = assay: as above; conditions: P. falciparum in erythrocytes, SYBR Green DNA, 72 h; series mostly up to 28.7 µM
Summary of the method: as §1

ATS189 = assay: as above; conditions: P. falciparum in erythrocytes, SYBR Green DNA, 72 h; series mostly up to 28.7 µM
Summary of the method: as §1

ATS95 = assay: as above; conditions: P. falciparum in erythrocytes, SYBR Green DNA, 72 h; series mostly up to 28.7 µM
Summary of the method: as §1

C2A = assay: as above; conditions: P. falciparum in erythrocytes, SYBR Green DNA, 72 h; series mostly up to 28.7 µM
Summary of the method: as §1

CP185 = assay: as above; conditions: P. falciparum in erythrocytes, SYBR Green DNA, 72 h; series mostly up to 28.7 µM
Summary of the method: as §1

CP191 = assay: as above; conditions: P. falciparum in erythrocytes, SYBR Green DNA, 72 h; series mostly up to 28.7 µM
Summary of the method: as §1

CP192 = assay: as above; conditions: P. falciparum in erythrocytes, SYBR Green DNA, 72 h; series mostly up to 28.7 µM
Summary of the method: as §1

CP194 = assay: as above; conditions: P. falciparum in erythrocytes, SYBR Green DNA, 72 h; series mostly up to 28.7 µM
Summary of the method: as §1

CP201 = assay: as above; conditions: P. falciparum in erythrocytes, SYBR Green DNA, 72 h; series mostly up to 28.7 µM
Summary of the method: as §1

CP203 = assay: as above; conditions: P. falciparum in erythrocytes, SYBR Green DNA, 72 h; series mostly up to 28.7 µM
Summary of the method: as §1

CP211 = assay: as above; conditions: P. falciparum in erythrocytes, SYBR Green DNA, 72 h; series mostly up to 28.7 µM
Summary of the method: as §1

CP215 = assay: as above; conditions: P. falciparum in erythrocytes, SYBR Green DNA, 72 h; series mostly up to 28.7 µM
Summary of the method: as §1

CP217 = assay: as above; conditions: P. falciparum in erythrocytes, SYBR Green DNA, 72 h; series mostly up to 28.7 µM
Summary of the method: as §1

CP237 = assay: as above; conditions: P. falciparum in erythrocytes, SYBR Green DNA, 72 h; series mostly up to 28.7 µM
Summary of the method: as §1

CP238 = assay: as above; conditions: P. falciparum in erythrocytes, SYBR Green DNA, 72 h; series mostly up to 28.7 µM
Summary of the method: as §1

CP247 = assay: as above; conditions: P. falciparum in erythrocytes, SYBR Green DNA, 72 h; series mostly up to 28.7 µM
Summary of the method: as §1

[2] = at 28.7 µM (top of the series), parasite line A
[3] = at 28.7 µM (top of the series), parasite line B
Potency is read from the fitted curve at half-maximal effect.

COC(=O)C[C@](O)(CCCC(C)(C)O)C(=O)O[C@@H]1C(OC)=C[C@]23CCCN2CCc2cc4c(cc2[C@H]13)OCO4
active: Potency ([1]; parasite line A) 25.1 nM | Potency ([1]; parasite line B) 25.1 nM | Potency (3D7) 25.1 nM | Potency (7G8) 11.2 nM | Potency (AA1029) 25.1 nM | Potency (AS120) 15.8 nM | Potency (ATS189) 31.6 nM | Potency (ATS95) 28.2 nM | Potency (C2A) 22.4 nM | Potency (CP185) 35.5 nM | Potency (CP191) 28.2 nM | Potency (CP192) 26.9 nM | Potency (CP194) 0.0379 µM | Potency (CP201) 42.6 nM | Potency (CP203) 33.8 nM | Potency (CP211) 30.1 nM | Potency (CP215) 33.8 nM | Potency (CP217) 31.6 nM | Potency (CP237) 15.8 nM | Potency (CP238) 28.2 nM | Potency (CP247) 17.8 nM

CC[C@H]1CN2CCc3cc(OC)c(OC)cc3[C@H]2C[C@@H]1C[C@@H]1NCCc2cc(OC)c(OC)cc21
active: Potency ([1]; parasite line A) 316 nM | Potency ([1]; parasite line B) 282 nM | Potency (3D7) 224 nM | Potency (7G8) 126 nM | Potency (AA1029) 316 nM | Potency (AS120) 316 nM | Potency (ATS189) 708 nM | Potency (ATS95) 282 nM | Potency (C2A) 224 nM | Potency (CP185) 316 nM | Potency (CP192) 536 nM | Potency (CP194) 0.601 µM | Potency (CP201) 675 nM | Potency (CP203) 379 nM | Potency (CP211) 675 nM | Potency (CP215) 536 nM | Potency (CP217) 708 nM | Potency (CP237) 126 nM | Potency (CP238) 316 nM | Potency (CP247) 398 nM

CC1(C)O[C@@H]2C[C@@H]3[C@H]4C[C@@H](F)C5=CC(=O)C=C[C@]5(C)[C@@]4(F)[C@@H](O)C[C@]3(C)[C@]2(C(=O)CO)O1
inactive: activity, negative = inhibition [1, 2] 4.83% | activity, negative = inhibition [1, 3] 2.94% | Potency (3D7) | Potency (AA1029) | Potency (AS120) | Potency (ATS189) | Potency (ATS95) | Potency (C2A) | Potency (CP185) | Potency (CP191) | Potency (CP217) | Potency (CP237) | Potency (CP238) | Potency (CP247)
active: Potency (CP194) 15.1 µM

COc1cc(C(=O)NS(=O)(=O)c2ccccc2C)ccc1Cc1cn(C)c2ccc(NC(=O)OC3CCCC3)cc12
active: Potency (7G8) 12600 nM
inactive: activity, negative = inhibition [1, 2] -4.29% | Potency (3D7) | Potency (AA1029) | Potency (AS120) | Potency (ATS95) | Potency (C2A) | Potency (CP185) | Potency (CP191) | Potency (CP192) | Potency (CP201) | Potency (CP237) | Potency (CP238)

Nc1ccc(S(=O)(=O)Nc2ncccn2)cc1
inactive: activity, negative = inhibition ([1]; at 12.8 µM (top of the series), parasite line A) 8.9% | Potency (3D7) | Potency (7G8) | Potency (AA1029) | Potency (AS120) | Potency (ATS189) | Potency (ATS95) | Potency (C2A) | Potency (CP185) | Potency (CP191) | Potency (CP192) | Potency (CP194) | Potency (CP201) | Potency (CP203) | Potency (CP211) | Potency (CP217) | Potency (CP237) | Potency (CP238) | Potency (CP247)

O=C(O)CO.[NH2-].[NH2-].[Pt+2]
inactive: activity, negative = inhibition [1, 2] 12% | activity, negative = inhibition [1, 3] 15.6% | Potency (3D7) | Potency (7G8) | Potency (AA1029) | Potency (AS120) | Potency (ATS189) | Potency (ATS95) | Potency (C2A) | Potency (CP185) | Potency (CP191) | Potency (CP192) | Potency (CP194) | Potency (CP201) | Potency (CP203) | Potency (CP211) | Potency (CP215) | Potency (CP217) | Potency (CP237) | Potency (CP238) | Potency (CP247)

Nc1ccn([C@@H]2O[C@H](CO)[C@H](O)C2(F)F)c(=O)n1
active: Potency ([1]; parasite line A) 5620 nM | Potency ([1]; parasite line B) 316 nM | Potency (3D7) 3160 nM | Potency (7G8) 2820 nM | Potency (AA1029) 1580 nM | Potency (AS120) 3550 nM | Potency (ATS189) 3980 nM | Potency (ATS95) 5620 nM | Potency (C2A) 3980 nM | Potency (CP185) 5620 nM | Potency (CP191) 1410 nM | Potency (CP192) 6010 nM | Potency (CP194) 6.75 µM | Potency (CP201) 2130 nM | Potency (CP203) 2690 nM | Potency (CP211) 2390 nM | Potency (CP215) 6010 nM | Potency (CP217) 4470 nM | Potency (CP237) 3550 nM | Potency (CP238) 3980 nM | Potency (CP247) 1410 nM

CC=CC1=C(C(=O)O)N2C(=O)[C@H](NC(=O)[C@H](N)c3ccc(O)cc3)[C@@H]2SC1
inactive: activity, negative = inhibition [1, 2] -3.61% | activity, negative = inhibition [1, 3] -5.72% | Potency (3D7) | Potency (7G8) | Potency (AA1029) | Potency (AS120) | Potency (ATS189) | Potency (ATS95) | Potency (C2A) | Potency (CP185) | Potency (CP191) | Potency (CP192) | Potency (CP194) | Potency (CP201) | Potency (CP203) | Potency (CP211) | Potency (CP215) | Potency (CP217) | Potency (CP237) | Potency (CP238) | Potency (CP247)
